Test [1] concerns Proto-oncogene tyrosine-protein kinase receptor Ret (Homo sapiens), P07949 [Y791F]. Conditions: at 1 µM.
For test [2], the target named is Macrophage-stimulating protein receptor (Homo sapiens) (UniProt Q04912). Conditions: at 0.1 µM.
For test [3] the target is unchanged. Conditions: at 1 µM.
Test [4] addresses Proto-oncogene tyrosine-protein kinase ROS (Homo sapiens) (UniProt P08922). The conditions noted are these: at 0.1 µM.
The target is the same in test [5]. The conditions noted are these: at 1 µM.
Test [6] deals with Proto-oncogene tyrosine-protein kinase Src (Homo sapiens) (UniProt P12931). The conditions noted are these: at 0.1 µM.
Sequence of Proto-oncogene tyrosine-protein kinase Src (Homo sapiens) (P12931 2-536 limits assumed): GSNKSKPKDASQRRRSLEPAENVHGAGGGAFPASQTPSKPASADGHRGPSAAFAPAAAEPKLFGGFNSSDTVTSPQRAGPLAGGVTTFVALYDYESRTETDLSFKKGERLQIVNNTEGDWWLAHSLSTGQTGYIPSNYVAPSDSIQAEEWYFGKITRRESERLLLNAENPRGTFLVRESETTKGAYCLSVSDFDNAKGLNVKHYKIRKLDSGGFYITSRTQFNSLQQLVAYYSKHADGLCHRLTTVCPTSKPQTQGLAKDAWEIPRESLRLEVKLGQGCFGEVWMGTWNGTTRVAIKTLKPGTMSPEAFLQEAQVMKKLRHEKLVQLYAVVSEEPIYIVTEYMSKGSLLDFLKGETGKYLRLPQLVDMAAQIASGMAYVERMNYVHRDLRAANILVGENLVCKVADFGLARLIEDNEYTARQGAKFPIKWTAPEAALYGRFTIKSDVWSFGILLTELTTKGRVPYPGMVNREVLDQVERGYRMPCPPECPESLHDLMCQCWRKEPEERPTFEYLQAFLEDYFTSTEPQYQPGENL
For test [7] the target is unchanged. The conditions noted are these: at 1 µM.
Test [8] deals with Tyrosine-protein kinase Srms (Homo sapiens) (UniProt Q9H3Y6). Conditions: at 0.1 µM.
Sequence of Tyrosine-protein kinase Srms (Homo sapiens) (Q9H3Y6 whole entry): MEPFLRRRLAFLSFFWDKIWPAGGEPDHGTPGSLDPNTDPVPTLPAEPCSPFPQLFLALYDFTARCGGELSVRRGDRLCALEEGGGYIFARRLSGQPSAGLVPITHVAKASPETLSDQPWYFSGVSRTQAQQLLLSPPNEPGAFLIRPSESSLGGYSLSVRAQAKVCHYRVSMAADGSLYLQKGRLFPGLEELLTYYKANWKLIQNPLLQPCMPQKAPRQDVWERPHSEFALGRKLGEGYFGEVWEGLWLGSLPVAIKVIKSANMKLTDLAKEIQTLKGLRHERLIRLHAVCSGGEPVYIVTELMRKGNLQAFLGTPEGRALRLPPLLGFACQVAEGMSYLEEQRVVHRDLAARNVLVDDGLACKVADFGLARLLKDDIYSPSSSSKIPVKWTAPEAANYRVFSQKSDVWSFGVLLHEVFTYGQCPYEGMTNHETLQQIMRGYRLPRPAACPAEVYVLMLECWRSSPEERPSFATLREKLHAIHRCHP
Test [9] shares this target. Conditions: at 1 µM.
Test [10] has as its target Tyrosine-protein kinase SYK (Homo sapiens) (UniProt P43405). The conditions noted are these: at 0.1 µM.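 Also: reported percentages are mean inhibition values for SYK.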

Sequence of Macrophage-stimulating protein receptor (Homo sapiens) (Q04912 25-304 limits assumed): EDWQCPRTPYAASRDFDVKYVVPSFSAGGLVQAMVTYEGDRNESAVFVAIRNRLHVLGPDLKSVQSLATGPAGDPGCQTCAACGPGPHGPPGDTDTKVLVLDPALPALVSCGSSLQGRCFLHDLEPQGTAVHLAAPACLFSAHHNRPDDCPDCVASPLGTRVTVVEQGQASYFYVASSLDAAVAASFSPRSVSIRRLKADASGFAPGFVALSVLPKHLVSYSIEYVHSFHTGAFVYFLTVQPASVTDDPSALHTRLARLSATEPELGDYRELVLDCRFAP
Sequence of Macrophage-stimulating protein receptor (Homo sapiens) (Q04912 310-1400 limits assumed): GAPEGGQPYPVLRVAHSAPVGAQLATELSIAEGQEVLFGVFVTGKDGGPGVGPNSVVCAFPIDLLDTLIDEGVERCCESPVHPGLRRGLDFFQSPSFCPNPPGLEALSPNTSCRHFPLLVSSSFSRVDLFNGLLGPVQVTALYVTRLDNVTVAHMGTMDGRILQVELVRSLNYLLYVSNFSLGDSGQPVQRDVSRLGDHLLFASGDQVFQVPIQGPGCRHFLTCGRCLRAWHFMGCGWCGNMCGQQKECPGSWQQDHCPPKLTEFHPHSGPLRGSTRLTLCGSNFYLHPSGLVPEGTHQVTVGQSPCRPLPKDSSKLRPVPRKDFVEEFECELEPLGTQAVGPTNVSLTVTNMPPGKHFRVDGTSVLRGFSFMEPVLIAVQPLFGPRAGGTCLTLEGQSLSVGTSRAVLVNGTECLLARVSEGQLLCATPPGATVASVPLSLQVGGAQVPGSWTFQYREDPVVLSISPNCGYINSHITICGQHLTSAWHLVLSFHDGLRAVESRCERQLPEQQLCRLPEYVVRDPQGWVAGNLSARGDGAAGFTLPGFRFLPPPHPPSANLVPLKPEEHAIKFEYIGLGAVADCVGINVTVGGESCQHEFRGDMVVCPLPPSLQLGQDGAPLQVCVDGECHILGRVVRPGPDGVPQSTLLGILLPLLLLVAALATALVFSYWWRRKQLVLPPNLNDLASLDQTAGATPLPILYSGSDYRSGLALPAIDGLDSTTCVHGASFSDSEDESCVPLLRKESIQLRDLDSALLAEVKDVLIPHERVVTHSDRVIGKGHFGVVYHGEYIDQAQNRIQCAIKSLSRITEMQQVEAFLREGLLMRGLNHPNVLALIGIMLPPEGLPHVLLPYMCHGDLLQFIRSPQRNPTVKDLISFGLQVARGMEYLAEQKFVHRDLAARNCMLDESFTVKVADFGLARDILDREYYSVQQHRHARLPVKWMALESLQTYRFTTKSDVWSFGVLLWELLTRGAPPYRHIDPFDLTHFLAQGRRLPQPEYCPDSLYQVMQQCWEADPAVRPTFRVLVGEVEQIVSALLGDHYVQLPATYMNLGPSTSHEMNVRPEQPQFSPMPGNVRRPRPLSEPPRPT
Sequence of Proto-oncogene tyrosine-protein kinase ROS (Homo sapiens) (P08922 whole entry): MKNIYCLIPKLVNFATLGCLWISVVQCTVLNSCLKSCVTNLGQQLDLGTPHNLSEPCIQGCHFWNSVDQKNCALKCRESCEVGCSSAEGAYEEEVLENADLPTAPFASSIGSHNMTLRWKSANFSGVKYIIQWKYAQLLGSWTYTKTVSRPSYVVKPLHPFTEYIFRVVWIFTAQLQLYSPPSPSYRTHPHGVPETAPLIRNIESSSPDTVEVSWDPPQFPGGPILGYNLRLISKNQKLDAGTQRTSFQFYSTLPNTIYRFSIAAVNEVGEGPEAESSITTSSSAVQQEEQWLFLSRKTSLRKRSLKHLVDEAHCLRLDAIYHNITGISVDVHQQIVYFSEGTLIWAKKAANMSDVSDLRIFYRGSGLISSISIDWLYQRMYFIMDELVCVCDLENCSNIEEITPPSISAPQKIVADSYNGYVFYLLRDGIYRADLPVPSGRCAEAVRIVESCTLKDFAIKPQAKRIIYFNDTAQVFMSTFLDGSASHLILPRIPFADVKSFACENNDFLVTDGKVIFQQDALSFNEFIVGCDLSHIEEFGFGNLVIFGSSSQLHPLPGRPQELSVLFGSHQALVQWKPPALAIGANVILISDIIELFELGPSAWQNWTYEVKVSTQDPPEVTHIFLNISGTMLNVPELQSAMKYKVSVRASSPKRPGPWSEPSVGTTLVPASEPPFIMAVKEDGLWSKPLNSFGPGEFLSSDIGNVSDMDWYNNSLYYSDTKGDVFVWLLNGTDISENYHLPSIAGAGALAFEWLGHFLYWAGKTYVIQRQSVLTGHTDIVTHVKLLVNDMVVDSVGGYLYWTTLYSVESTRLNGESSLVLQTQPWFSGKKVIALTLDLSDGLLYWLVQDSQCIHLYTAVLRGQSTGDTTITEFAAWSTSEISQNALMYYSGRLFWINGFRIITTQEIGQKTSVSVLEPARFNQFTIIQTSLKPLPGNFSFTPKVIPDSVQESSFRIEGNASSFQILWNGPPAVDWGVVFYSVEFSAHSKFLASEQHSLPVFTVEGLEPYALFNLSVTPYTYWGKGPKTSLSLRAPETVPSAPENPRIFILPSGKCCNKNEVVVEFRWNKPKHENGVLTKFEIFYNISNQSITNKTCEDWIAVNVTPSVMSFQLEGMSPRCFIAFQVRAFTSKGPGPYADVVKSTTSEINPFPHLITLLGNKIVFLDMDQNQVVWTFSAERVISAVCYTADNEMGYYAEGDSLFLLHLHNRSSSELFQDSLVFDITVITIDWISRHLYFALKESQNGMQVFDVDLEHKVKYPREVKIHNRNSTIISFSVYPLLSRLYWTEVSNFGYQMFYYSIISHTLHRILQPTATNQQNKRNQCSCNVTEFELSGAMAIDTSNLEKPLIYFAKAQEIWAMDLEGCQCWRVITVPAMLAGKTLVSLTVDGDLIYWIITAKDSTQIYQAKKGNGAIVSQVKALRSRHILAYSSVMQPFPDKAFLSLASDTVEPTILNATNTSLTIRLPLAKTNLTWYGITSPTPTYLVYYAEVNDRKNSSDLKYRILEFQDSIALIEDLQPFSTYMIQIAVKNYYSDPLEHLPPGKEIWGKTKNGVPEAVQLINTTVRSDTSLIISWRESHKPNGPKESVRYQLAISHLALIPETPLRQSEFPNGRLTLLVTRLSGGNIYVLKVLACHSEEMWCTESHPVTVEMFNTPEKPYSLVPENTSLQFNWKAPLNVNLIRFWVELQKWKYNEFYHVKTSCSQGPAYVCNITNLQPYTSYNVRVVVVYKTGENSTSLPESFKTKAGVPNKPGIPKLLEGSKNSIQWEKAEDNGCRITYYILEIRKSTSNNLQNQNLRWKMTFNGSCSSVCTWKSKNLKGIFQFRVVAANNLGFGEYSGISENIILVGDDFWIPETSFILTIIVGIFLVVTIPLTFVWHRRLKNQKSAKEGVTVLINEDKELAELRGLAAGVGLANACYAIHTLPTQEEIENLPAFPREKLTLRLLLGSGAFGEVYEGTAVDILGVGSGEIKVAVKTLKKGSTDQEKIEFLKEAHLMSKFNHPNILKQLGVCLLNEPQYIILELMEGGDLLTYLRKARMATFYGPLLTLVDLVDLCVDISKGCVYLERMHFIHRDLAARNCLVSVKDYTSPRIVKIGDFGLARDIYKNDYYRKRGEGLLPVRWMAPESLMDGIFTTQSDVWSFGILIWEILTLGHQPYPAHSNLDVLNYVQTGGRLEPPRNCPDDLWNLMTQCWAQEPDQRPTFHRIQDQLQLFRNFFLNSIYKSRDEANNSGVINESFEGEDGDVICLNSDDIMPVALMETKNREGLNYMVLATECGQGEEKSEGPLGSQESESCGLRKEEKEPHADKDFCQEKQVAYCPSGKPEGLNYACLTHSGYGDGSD

What is called inhibition is the change of the read-out against control, counted positive when it falls. As for `O=C1Nc2ccc(-c3cccnc3)cc2C1=Cc1cc(Br)c(O)c(Br)c1`, the inhibition in test [1] was 1.19%; in test [2], -1.31%; in test [3] it was 8.32%; in test [4], 8.46%; in [5], 18.3%; in test [6] it was 2.96%. The inhibition in test [7] was 12.1%; in test [8], 12.3%; in [9], 57.9%; in [10], -3.33%.
On to `CN(C)C(=O)O[C@@H]1CN[C@@H](C#Cc2cc3ncnc(Nc4ccc(OCc5cccc(F)c5)c(Cl)c4)c3s2)C1`, for which the inhibition in test [1] was 0.86%; in [2], -3.14%; in test [3], -2.46%; in [4], 1.04%; in test [5], 4.92%; in test [6], 3.94%. Also, the inhibition was 3.62% in [7], -1.8% in test [8], -0.67% in test [9] and 6.58% in test [10].
Turning to `N#Cc1cccc(Nc2nccc(-c3cnn4ncccc34)n2)c1`, the inhibition was 37.3% in test [1]; -3.06% in [2]; 15.6% in test [3]; 32.1% in [4]; 74.2% in [5]; 14.3% in [6]. Also, the inhibition in test [7] stood at 66%; in test [8], 1.1%; in test [9], 14.7%.
On to `O=C1Nc2ccccc2/C1=C/Nc1ccc2[nH]c(=O)[nH]c2c1`, for which the inhibition was found to be 67% in test [1]; 5.9% in test [2]; 10.9% in test [3]; 3.89% in test [4]; 11.8% in test [5]; 5.5% in test [6]. The inhibition in [7] was 31%; in [8], -2.08%; in [9], 3.2%; in test [10] it was 3.76%.
As to `COc1cccc(-n2ncc3c(N/N=C/c4ccc(C)cc4)ncnc32)c1`, the inhibition in test [1] came to 13.9%; in test [2], 2.1%; in test [3] it was 9.64%; in test [4] it was 14.2%; in test [5] it was 38.4%; in test [6], 14.2%. In addition, the inhibition in test [7] was 32.9%; in test [8] it was -2.37%; in test [9], -0.01%; in [10] it was 0.52%.
Take `COc1cc2ncnc(Nc3ccc4c(cnn4Cc4ccccc4)c3)c2cc1OC`: the inhibition in test [1] is 40%; in [2] it was 3.2%; in test [3], 2.02%; in test [4] it was 6.51%; in [5], 4.63%; in [6], 10.1%. Also, the inhibition is 41.8% in test [7], 0.35% in test [8], 4.63% in test [9] and 4.44% in test [10].
`CS(=O)(=O)Nc1cccc(-c2ccc3c(NC(=O)C4CC4)n[nH]c3c2)c1`: the inhibition in test [1] is -0.36%; in test [2], -6.3%; in [3] it was -6.45%; in test [4] it was 3.6%; in [5], 2.79%; in [6], 1.2%. Moreover, the inhibition is 4.09% in [7], 1.35% in test [8], -2.43% in test [9] and -1.34% in test [10].
`COc1ccc(-c2nn3ncccc3c2-c2ccnc(Nc3cccc(C(F)(F)F)c3)n2)cc1`: the inhibition was 6.6% in [1]; 0.53% in [2]; -3.48% in test [3]; 2.58% in test [4]; 4.13% in test [5]; 6.2% in test [6]. The inhibition in [7] was 10%; in test [8] it was -1.6%; in test [9], 1.75%; in test [10], -1.06%.
For the compound `CN1CCN(C(=O)c2ccc(NC(=O)Nc3ccc(N(C)c4ccnc(Nc5ccc(CS(C)(=O)=O)cc5)n4)cc3)cc2)CC1`, the inhibition in test [1] was determined as 82.8%; in [2], 18.6%; in [3] it was 58.6%; in test [4], 14.6%; in test [5], 54.1%; in test [6] it was 10.7%. The inhibition in test [7] was 42.2%; in test [8], 0.11%; in test [9], 5.6%; in test [10], -0.89%.
`Nc1nccc(-c2c(-c3ccc(F)cc3)nn3cc(C(F)(F)F)ccc23)n1`: the inhibition in [1] is 3.56%; in test [2] it was 1.05%; in test [3], -2.78%; in test [4], 4.58%; in test [5], 2.24%; in [6] it was 1.35%. For the same compound, the inhibition in test [7] is 1.39%; in test [8], 0.31%; in test [9] it was -1.94%; in test [10], -0.75%.
`Cc1nc(-c2ccccc2)n2nc(NCCCN3CCOCC3)ncc12`: the inhibition was 4.86% in test [1]; 2.7% in test [2]; -3.01% in [3]; 4.45% in test [4]; 2.41% in [5]; 6.46% in test [6]. Moreover, the inhibition in test [7] worked out at 6.81%; in [8], 2.65%; in [9], 2.27%; in test [10], 1.44%.
For the compound `OCc1ccc(-c2nc(-c3ccccn3)c(-c3ccc4c(c3)OCO4)[nH]2)cc1`, the inhibition in [1] is 6.59%; in [2], -1.95%; in test [3] it was -0.55%; in test [4] it was 6.84%; in test [5] it was 8.11%; in test [6] it was -0.99%. The inhibition in test [7] was 10.6%; in test [8], 0.43%; in test [9], -1.19%; in test [10], -7.53%.
Consider `Cc1ccc2c(-c3ccnc(Nc4cccc(C(F)(F)F)c4)n3)c(-c3ccccc3)nn2n1`, for which the inhibition in test [1] came to 37.9%; in test [2], 2.85%; in [3], 13.6%; in [4], 7.31%; in test [5], 9.43%; in [6], 25.3%. In addition, the inhibition amounted to 72.9% in test [7], 1.71% in [8], 22.1% in test [9] and 0.45% in test [10].
For `C[C@@H](Oc1cc(-n2cnc3ccc(OC[C@@H](O)CO)cc32)sc1C(N)=O)c1ccccc1Cl`, the inhibition is 10.8% in test [1]; -4.17% in test [2]; 6.85% in test [3]; 1.32% in [4]; 11.6% in [5]; 3.67% in test [6]. Moreover, the inhibition in test [7] is 5.14%; in test [8] it was 0.51%; in test [9] it was 2.19%; in test [10], 1.72%.
In the case of `COc1cc2ncnc(Nc3ccc(C)c(O)c3)c2cc1OC`, the inhibition in [1] came to 90.1%; in test [2], 1.46%; in test [3], 2.44%; in test [4], 1.94%; in test [5] it was 10.2%; in test [6], 22.9%. In addition, the inhibition was 70.5% in test [7], 2.71% in test [8], 18.7% in test [9] and -4.37% in test [10].
`CS(=O)(=O)CCNCc1nc(-c2ccc3ncnc(Nc4ccc(OCc5cccc(C(F)(F)F)c5)cc4)c3c2)cs1`: the inhibition amounted to 5.88% in test [1]; 4.48% in [2]; 2.59% in test [3]; 4.03% in test [4]; 4.18% in test [5]; 6.29% in [6]. Moreover, the inhibition was 7.64% in test [7], -0.76% in test [8], -3.56% in test [9] and 0.35% in test [10].
Turning to `Cc1cc(-c2ccccn2)cc(C)c1/C=C/c1cncc(-c2nn[nH]n2)c1`, the inhibition in test [1] was 9.36%; in test [2] it was 3.67%; in test [3], 3.94%; in [4], 9.51%; in test [5], 10.9%; in test [6] it was 7.7%. The inhibition was 15.4% in [7], -2.18% in test [8], 11.8% in [9] and -0.33% in test [10].

The record behind these values is ChEMBL document CHEMBL1961873, “Compounds: GSK PKIS; Assays: Nanosyn kinase panel” (2012).
